Data reported in PubChem BioAssay (NCATS).
Inconclusive results are not listed. Active and inactive are the calls of the source. Calls follow the shape of the dose curve; as a rule, active = well fitted inhibition curve with a large enough effect; inconclusive = small, poorly fitted or top-dose-only effect; inactive = flat fitted curve, though single readings scatter.

Test: P-glycoprotein substrates identified in KB-8-5-11 adenocarcinoma cell line, qHTS therapeutic library screen (AID 1346987); also: nearly all actives have a fitted effect of over 65% in size
Details: KB-8-5-11 (P-gp overexpressing) viability, CellTiter-Glo, 72 h; series mostly up to 44.5 µM; activity change, negative = cytotoxicity: at the top concentration
Method in brief: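 In this qHTS, P-gp-rich KB-8-5-11 cells received library compounds across a concentration range. Viability was quantified by luminescence after 72 h at 37 degree C.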
% is scaled to controls: 0 for no effect and ±100 for the full control effect.

Structure (SMILES)	outcome	activity change, negative = cytotoxicity
N=C(N)c1ccc2nc(-c3cc(CC(=O)NC(CC(=O)O)C(=O)O)cc(-c4cc(S(N)(=O)=O)ccc4O)c3O)[nH]c2c1 (stereo not drawn)	inactive	–
COc1ccnc(CCc2nc3ncccc3[nH]2)c1	inactive	–
CC/C=C/C=C/C1(C)OC(CC(CO)OC)=CC1=O (stereo not drawn)	–	6.07% (inactive)
CC(=O)OCC1=C[C@@H]2OC(=O)C3=CO[C@@H](O[C@@H]4O[C@H](CO)[C@@H](O)[C@H](O)[C@H]4O)[C@H]1[C@@H]32	–	5.71% [at 17.3 µM] (inactive)
CC(C)=CC1C[C@](C)(O)[C@@H]2[C@H]3CCC4[C@@]5(C)CC[C@H](O[C@@H]6OC[C@H](O)[C@H](O[C@@H]7O[C@H](CO[C@@H]8O[C@H](CO)[C@@H](O)[C@H](O)[C@H]8O)[C@@H](O)[C@H](O)[C@H]7O)[C@H]6O[C@@H]6O[C@@H](C)[C@H](O)[C@@H](O)[C@H]6O)C(C)(C)[C@@H]5CC[C@@]4(C)[C@@]34CO[C@@]2(C4)O1 (stereo partly drawn)	–	9.35% [at 9.29 µM] (inactive)
COC(=O)C1=CO[C@@H](O[C@@H]2O[C@H](CO)[C@@H](O)[C@H](O)[C@H]2O)[C@@H]2[C@@H](CO)[C@@H](O)C(O)[C@H]12 (stereo partly drawn)	inactive [at 17.3 µM]	–
C[C@@H]1C[C@@H](O)[C@@]23CO[C@]2(CO)C[C@@H](O)CC3[C@@]12CC(c1ccoc1)OC2=O (stereo partly drawn)	–	4.87% (inactive)
CC1CC(O)/C=C/C(O)/C=C\C(=O)O1 (stereo not drawn)	–	5.67% [at 93.4 µM] (inactive)
CC1(C)C2CCC1(C)C(OC(=O)C(O)(CC(=O)O)CC(=O)O)C2 (stereo not drawn)	inactive	–
O=C(O)[C@H](Cc1ccccc1)Oc1ccc(-c2ccccc2)cc1	inactive	–
N#Cc1ccc(C2CCCc3cncn32)cc1 (stereo not drawn)	inactive [at 17.3 µM]	–
C=C[C@H]1[C@H](O[C@@H]2O[C@H](CO)[C@@H](O)[C@H](O)[C@H]2O)OC=C2C(=O)N3Cc4c([nH]c5ccccc5c4=O)[C@@H]3C[C@H]21	–	0.77% [at 17.3 µM] (inactive)
CCC(C)/C=C(C)/C=C/C1=CC2=C(Cl)C(=O)C(C)(OC(C)=O)C(=O)C2=CN1CCCCC(N)C(=O)O (stereo not drawn)	inactive [at 17.3 µM]	–
C=C1CC2C3(C)C(O)CC(=O)C(C)(C)C3C(O)C(OC(C)=O)C2(C)C2C(=O)OC(C)(C(=O)OC)C(=O)C12C (stereo not drawn)	–	4.77% [at 17.3 µM] (inactive)
COc1cccc(CN(C(=O)CC(C)(C)C)C2CC(C(=O)N3CCNCC3)N(Cc3ccc4c(c3)OCO4)C2)c1 (stereo not drawn)	–	1.15% (inactive)
C/C=C(\C)C(=O)OC[C@H]1O[C@H](O[C@H]2O[C@H](CO)[C@@H](O)[C@H](O)[C@H]2O[C@@H]2O[C@H](CO)[C@@H](O)[C@H](O)[C@H]2O)[C@H](O[C@@H]2O[C@H](CO)[C@@H](O)[C@H](O)[C@H]2O)[C@@H](O)[C@@H]1O	–	4.34% [at 17.3 µM] (inactive)
CSCC1OC(n2cnc3c(N)ncnc32)C(O)C1O (stereo not drawn)	inactive	–
CC(=O)O[C@@H]1[C@H](O[C@@H]2O[C@H](CO)[C@@H](O)[C@H](O)[C@H]2O)[C@@H](O[C@@H]2O[C@@H](C)[C@H](O)[C@@H](O[C@@H]3O[C@H](CO)[C@@H](O)[C@H](O)[C@H]3O)[C@H]2O)[C@H](OC(=O)[C@]23CCC(C)(C)C[C@H]2C2=CCC4[C@@]5(C)C[C@H](O)[C@H](O[C@@H]6O[C@H](C(=O)O)[C@@H](O)[C@H](O)[C@H]6O)[C@@](C)(C(=O)O)C5CC[C@@]4(C)[C@]2(C)CC3)O[C@@H]1C (stereo partly drawn)	–	8.71% [at 9.29 µM] (inactive)
